Source: PubChem BioAssay
Rows were chosen to be rich in hits. Some 1% of all compounds tested hit in one or more screens of this group.
BioA inh = M. tuberculosis BioA enzyme inhibitors, primary screen, biochemical, plate reader, single point, HTS. inhibition, % at 9.99 µM. 7,8-diaminopelargonic acid synthase BioA (Mycobacterium tuberculosis). purified M. tuberculosis BioA enzyme. 360,000 compounds, 0.096% hits; in the data active = inhibition above about 40%
SSB-PriA inh = inhibitors of Klebsiella pneumoniae PriA binding to SSB C-terminal tail, primary screen, biochemical, AlphaScreen. AlphaScreen SSBct-PriA binding, biotinylated peptide. AID 1272365, 2023. 430,000 compounds, 0.6% hits. inhibition, % at 33 µM. PriA–SSB C-terminal tail interaction (Klebsiella pneumoniae); in the data active = inhibition mostly above about 37%, no sharp cut-off; inactive = mostly below about 20%;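 note: plate controls were negative control peptide for no effect and reference peptide for full effect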
TcdB GH inh = TcdB glycohydrolase inhibitors, primary screen, biochemical, single point, plate reader; AID 652162, 2013; 350,000 compounds, 0.24% hits; Toxin B (Clostridioides difficile), P18177; inhibition, % at 9.99 µM; TcdB glycohydrolase enzymatic assay; in the data active = inhibition above about 10%
Mtb hypoxia rep = PubChem AID 1159583. 300,000 compounds, 0.1% hits. fluorescence inhibition, % (no concentration beside the values). M. tuberculosis hypoxia-regulated fluorescent reporter, fluorescence; in the data active = fluorescence inhibition mostly above about 23%, no sharp cut-off; inactive = mostly below about 17%
FadD28 binding = inhibitors of FadD28 bisubstrate probe binding, primary screen, biochemical, fluorescence polarization, single point; inhibition, % at 12.5 µM; Mycobacterium tuberculosis FadD28 fatty-acid-AMP ligase; 360,000 compounds, 0.22% hits; in the data active = inhibition above about 8.5%, passing the limit was not always enough
PrP UTR inh = inhibition of PrP 5' UTR reporter expression. cell-based PrP 5' UTR mRNA reporter, plate reader. inhibition, % (no concentration beside the values). 340,000 compounds, 0.35% hits; in the data active = inhibition above about 52%; note: 0 = median of the neutral control wells
Starred values were filed as active, the others as inactive.

For Cc1c(C(=O)O)cccc1-n1c(C)cc(/C=N/Nc2ccc([N+](=O)[O-])cn2)c1C the results were SSB-PriA inh inactive, TcdB GH inh 0, FadD28 binding 34* and PrP UTR inh -14.
`Cc1cc(C)c2nc(Cl)c(CN(Cc3ccco3)C(=O)Nc3ccccc3C)cc2c1` gave BioA inh -1, SSB-PriA inh -8, TcdB GH inh -1, Mtb hypoxia rep 5, FadD28 binding 0 and PrP UTR inh -30.
`CCCc1sc(NN=Cc2ccccn2)nc1-c1ccc(F)cc1` gave SSB-PriA inh 41* and Mtb hypoxia rep -4.
Screening CS(=O)(=O)Nc1ccccc1C(=O)OCC(=O)N1CCC(c2ccccc2)=N1 returned BioA inh 6, SSB-PriA inh -5, TcdB GH inh -1, Mtb hypoxia rep 33*, FadD28 binding -6 and PrP UTR inh -8.
`CCc1ccc(OCc2ccc(C(=O)NCc3ccccn3)o2)cc1` gave BioA inh 2, SSB-PriA inh -7, Mtb hypoxia rep -1, FadD28 binding -1 and PrP UTR inh -10.
Screening CCC(=O)Nc1cccc(-n2nnnc2SCC(=O)c2ccc(C)c(C)c2)c1 returned SSB-PriA inh -6, TcdB GH inh 0, Mtb hypoxia rep 0, FadD28 binding 11* and PrP UTR inh -54.
For CCN1C(=O)[C@H]2[C@@H](c3ccc(-c4cccc(Cl)c4)c(OC)c3)N[C@@](Cc3ccccc3)(C(=O)OC)[C@H]2C1=O the results were BioA inh -3, SSB-PriA inh -11, TcdB GH inh 1, FadD28 binding 0 and PrP UTR inh 1.
Screening CC(=O)Nc1ccc(OC(=O)Oc2ccc(NC(C)=O)cc2)cc1 returned BioA inh -1, SSB-PriA inh -5, TcdB GH inh 11*, FadD28 binding 0 and PrP UTR inh 4.
O=C(CC1CCCC1)Nc1cnoc1 was read as SSB-PriA inh 16.
CCN(CC(=O)NCc1cccs1)C(=O)CCOc1ccccc1C was read as BioA inh 1, SSB-PriA inh -12, TcdB GH inh 1, Mtb hypoxia rep 0, FadD28 binding 0 and PrP UTR inh -7.
`Cc1ccc(C)c(C(=O)CN2C(=O)C(=O)N(C3CCCC3)C2=O)c1` gave BioA inh 0, SSB-PriA inh -6, TcdB GH inh 0, Mtb hypoxia rep -2, FadD28 binding inconclusive and PrP UTR inh 3.
Screening CO[C@H](CN(C)Cc1cc(F)ccc1F)[C@H](C)CN([C@@H](C)CO)S(=O)(=O)c1ccc(Cl)cc1 returned BioA inh 3 and TcdB GH inh 0.
Cc1cc(C)c(S(=O)(=O)c2ccc(Cl)cc2C)c(Cl)n1 was read as SSB-PriA inh -17, TcdB GH inh 11*, Mtb hypoxia rep -9, FadD28 binding -3 and PrP UTR inh -17.
COC(=O)c1cn(C(=O)c2cc(OC)c(OC)c(OC)c2)c2ccccc12 was read as BioA inh 0, SSB-PriA inh -18, TcdB GH inh 2, Mtb hypoxia rep 0, FadD28 binding -2 and PrP UTR inh -21.
Screening CCN(CC)S(=O)(=O)c1cccc(C(=O)NCCc2ccccc2)c1 returned BioA inh -1, SSB-PriA inh -1, TcdB GH inh 1, Mtb hypoxia rep 5, FadD28 binding 0 and PrP UTR inh -58.
For CCOC(=O)N1CCN(c2cc(=O)n(-c3ccc(OC)cc3)c(=O)[nH]2)CC1 the results were BioA inh -2, SSB-PriA inh 2, Mtb hypoxia rep 0, FadD28 binding -2 and PrP UTR inh -17.
For O=C(N/N=C/c1ccc(O)c(O)c1)C1CC1 the results were BioA inh -2, TcdB GH inh 16* and FadD28 binding 0.
COc1ccc(S(=O)(=O)N2CCN(C(=O)Cc3cccs3)CC2)cc1 was read as SSB-PriA inh -11, TcdB GH inh -2, Mtb hypoxia rep -19, FadD28 binding -1 and PrP UTR inh -16.
For CN(C)c1ccc(C(=O)NCc2ccc3c(c2)OCO3)cc1 the results were BioA inh -1, SSB-PriA inh -5, TcdB GH inh 1, Mtb hypoxia rep 3, FadD28 binding 0 and PrP UTR inh -7.
For COc1ccc(-c2nc(-c3ccccc3)c(-c3cc([N+](=O)[O-])ccc3C)[nH]2)cc1O the results were BioA inh 0, SSB-PriA inh 47, Mtb hypoxia rep 24, FadD28 binding 6 and PrP UTR inh 4.
CS(=O)(=O)N(CC(=O)Nc1c(F)cccc1F)c1ccc(C23CC4CC(CC(C4)C2)C3)cc1 was read as BioA inh 1, SSB-PriA inh 1, Mtb hypoxia rep -3, FadD28 binding 0 and PrP UTR inh -26.
Screening CC(=O)OCc1ccccc1Sc1ccccc1C(=O)NCc1ccccc1 returned SSB-PriA inh -15, TcdB GH inh 2, Mtb hypoxia rep -4, FadD28 binding -5 and PrP UTR inh -21.
Screening C=CCN=c1scc(-c2ccccc2)n1/N=C/c1ccccn1 returned BioA inh 1, SSB-PriA inh inactive, TcdB GH inh 2, Mtb hypoxia rep 9, FadD28 binding 0 and PrP UTR inh -52.
`O=C(Nc1nc(-c2ccccn2)cs1)c1ccno1` gave SSB-PriA inh 125*.
For COc1ccc(Nc2ccc(S(=O)(=O)N3CCCCC3)cc2[N+](=O)[O-])cc1Cl the results were BioA inh -1, SSB-PriA inh 49*, TcdB GH inh 1, Mtb hypoxia rep 6, FadD28 binding -3 and PrP UTR inh -7.
Cc1ccc(N=Nc2cc(C)ccc2N)cc1 was read as SSB-PriA inh 93*, TcdB GH inh 0, Mtb hypoxia rep 4, FadD28 binding -3 and PrP UTR inh -39.
COc1ccc2nc(N(CCCn3ccnc3)C(=O)/C=C/c3cccs3)sc2c1 was read as SSB-PriA inh 53*.
Screening O=C(c1ccccc1)c1sc(NC(=O)c2sc3ccccc3c2Cl)nc1-c1ccccc1 returned SSB-PriA inh -1.
For COc1ccc2nc(NNC(=O)C3COc4ccccc4O3)sc2c1 (stereo unspecified) the results were BioA inh 0, SSB-PriA inh 8, TcdB GH inh 39*, FadD28 binding -3 and PrP UTR inh -2.
Screening CCCCCn1c(NS(=O)(=O)c2ccc(F)cc2)c(S(=O)(=O)c2ccc(C)cc2)c2nc3ccccc3nc21 returned SSB-PriA inh 47.
Cc1cccc(N(C)S(=O)(=O)c2ccc(-c3cnc(C4CC4)o3)cc2)c1 was read as BioA inh -2, SSB-PriA inh -5, TcdB GH inh -1, Mtb hypoxia rep -4, FadD28 binding -3 and PrP UTR inh 59*.
Screening Cc1nnc(SCC(=O)NNC(=O)COc2ccc(Br)cc2)n1C returned BioA inh -2, SSB-PriA inh 8, TcdB GH inh 1, Mtb hypoxia rep 32*, FadD28 binding 0 and PrP UTR inh -8.
CCOC(=O)N1CCC(c2nc3ccccc3[nH]2)CC1 was read as BioA inh 0, SSB-PriA inh -14, FadD28 binding -1 and PrP UTR inh -7.
For O=[N+]([O-])c1ccc(NN=C2CCCCC2c2ccccn2)cc1 (stereo unspecified) the results were SSB-PriA inh 9 and Mtb hypoxia rep 12.
